# Experimental data taken from the supplement of paper PMC12632987.
# T1: USP38, Q8NB14
# T1 chain: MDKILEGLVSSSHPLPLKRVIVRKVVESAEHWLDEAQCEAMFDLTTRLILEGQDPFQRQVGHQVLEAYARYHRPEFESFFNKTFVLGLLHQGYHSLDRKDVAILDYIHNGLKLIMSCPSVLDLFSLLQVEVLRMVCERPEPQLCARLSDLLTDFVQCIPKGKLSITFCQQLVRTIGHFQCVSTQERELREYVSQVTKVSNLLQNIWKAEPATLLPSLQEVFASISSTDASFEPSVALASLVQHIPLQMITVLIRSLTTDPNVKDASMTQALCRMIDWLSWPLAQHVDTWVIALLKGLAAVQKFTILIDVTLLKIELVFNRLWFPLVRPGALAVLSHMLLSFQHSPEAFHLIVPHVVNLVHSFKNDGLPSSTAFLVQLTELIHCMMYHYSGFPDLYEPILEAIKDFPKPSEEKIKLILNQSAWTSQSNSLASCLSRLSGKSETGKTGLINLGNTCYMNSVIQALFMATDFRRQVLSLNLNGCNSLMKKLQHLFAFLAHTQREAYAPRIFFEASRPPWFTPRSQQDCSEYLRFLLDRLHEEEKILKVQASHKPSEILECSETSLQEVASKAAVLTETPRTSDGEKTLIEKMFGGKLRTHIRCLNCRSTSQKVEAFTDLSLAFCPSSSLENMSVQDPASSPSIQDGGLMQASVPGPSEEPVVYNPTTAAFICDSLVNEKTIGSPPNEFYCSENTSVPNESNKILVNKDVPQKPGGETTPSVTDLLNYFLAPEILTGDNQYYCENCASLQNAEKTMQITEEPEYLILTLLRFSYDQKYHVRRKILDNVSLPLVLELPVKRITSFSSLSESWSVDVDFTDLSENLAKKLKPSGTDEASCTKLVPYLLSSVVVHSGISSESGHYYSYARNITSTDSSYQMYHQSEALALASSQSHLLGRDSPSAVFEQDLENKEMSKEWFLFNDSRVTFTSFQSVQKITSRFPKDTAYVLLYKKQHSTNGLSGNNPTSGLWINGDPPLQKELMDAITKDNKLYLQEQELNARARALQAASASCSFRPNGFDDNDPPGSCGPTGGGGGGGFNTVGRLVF
# B1: usp_38_diff_out_18_28_393 (protein)
# chain: SEERRKELEERLKALEAELDALITEATAVATERLEAHPDDEAVWELVDALFDALGAAAAALREARELLRAGGDLEEVEALLDQAEAALAEAKALLAELKA
# B2: usp_38_diff_out_18_28_388 (protein)
# chain: SEEEREELRERLEELEKRLDALIDEATAVATAALTAHPDSAEVQALVAELFDALGAAAAALRRARELLRRGGPLEEVREALEEAERHLEEAERLLAELRA
# B3: usp_38_diff_out_18_28_385 (protein)
# chain: MEEERKKLEEELEKLKKELDKLIDEAVELATAALEAHPDDEAVWALVDALFDALGAAAAALNRARELLKAGGDPEEVKKELDKARAALKEAKALLAELKA
# B4: usp_38_diff_out_18_28_382 (protein)
# chain: AAAEREKLEAELKKLEAELNKLIDEATELATKKLTEHPDDEEVWKLVDELFDALGKAAAALNRARELLRAGGPAEEVKKALEEAEKYMKEAKKLMEELKK
# B5: usp_38_diff_out_18_28_395 (protein)
# chain: MEEERAKLEEELKKLEKELNELIDRATAAATAALTAHPDDADVWALVDALFDSLGAAAYHLREARELLREGGPLEEVKKELEKAKEHLKEAKALLAELEA
# B6: usp_38_diff_out_18_28_391 (protein)
# chain: SSAERERLERELERLERELDELIDEATAVATEKLEEHPDDEEVWRLIDELFDALGRAARALSEARRLLREGGPPEEVERALEEARRHLERARELLEELKE
# B7: usp_38_diff_out_18_28_384 (protein)
# chain: DAAERAALEKELEELRKRLDELIDRAVEAATAALEAHPDDEAVWALVDALFDTLGAAAAALNEARALLKAGGDPAEVKAALEEARKALAEAERLLAELEA
# B8: usp_38_diff_out_18_28_390 (protein)
# chain: EEEERERLERRLRELERELDALIDEATAAITEALTAHPDDEEVWALVDALLDSLGRAAAALNEARRLLAEGGPLEEVERALEEAERHLREAKALLAELKA
# B9: usp_38_diff_out_18_28_389 (protein)
# chain: AAAARAALEAELAALRAELDALIDEATELATRKLEEHPDDEEVWELVDRLFDALGRAAAHLEEARRLLREGGDLAAVQAELDAARAALAEAKRLLEELKA
# B10: usp_38_diff_out_18_28_394 (protein)
# chain: SAAERAALEAELAALEAELDALIDEATKAATEALTANPDSEEVWALVDALFDALGAAAAALRRARELLRAGGPLAEVQAALDEARKHLAEAKKLLKELKA
# B11: usp_38_diff_out_18_28_392 (protein)
# chain: MEEERERLERELEELRRRLDELIDEATAVATAKLEEHPDDEEVWALIDELFDALGAAAQALREARELLREGGDPEEVRRKLEEARRALEEAERLLAELKA
# B12: usp_38_diff_out_18_28_387 (protein)
# chain: MEKEREELKKELEELRKRLDELIDRATEEATRALTAHPDDEEVWELIDRLFDTLGEAAAALNRARELLRAGGPLEEVKKELEKARKALEEAERLLEELEA
# B13: usp_38_diff_out_18_28_383 (protein)
# chain: AEAERAELEKRLEELEKELNELIDEATEAATEKLEAEPDSEEVWELVDELFDELGKAAAKLREARELLRAGAPAEEVQKALEEAEEHLKRAKELLEELKE
# B14: usp_38_diff_out_18_28_380 (protein)
# chain: AEEERRRLEEELEALKAELDALITEATALATAKLEAHPDDAEVWALVDALFDALGAAAAALERARELLRAGAPPEEVRAALAEARAHIAEARALMAQLAA
# B15: usp_38_diff_out_18_28_386 (protein)
# chain: EEERRRELERELRELERRLDELIDEAVAAATEALEAHPDDEEVWALVDELFDTLGRAAAALREARELLRAGGPLEEVERALREAREALERAERLLAELKA
# B16: usp_38_diff_out_18_28_381 (protein)
# chain: AEARRAELERRLEELLRELNELIDEATKLATEKLTEHPDDEEVWELVDRLFDELGRAAAHLREARELLRAGAPAEEVEKELREAEEHLKRAKELLKELEA
# Target: T1, USP38, Q8NB14
# Assay: median log2 fold change of GCK-ALFA target abundance (FLAG IP / Myc IP barcode read proportion) (log2 ratio); each designed protein is fused to an ALFA-tag nanobody in HEK293 cells to bring the named protein to FLAG-tagged glucokinase (GCK); Myc marks an untargeted standard; higher = target protein stabilised (more abundant)
# Conditions: target protein: 3xFLAG-MCP-GCK-ALFA reporter; HEK293 landing pad (RPLP)
# Outline: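 HEK293 landing-pad cells received a recombined binder library fused to the ALFA nanobody and were induced with 2 μg mL^−1 doxycycline, then transfected with a plasmid encoding a FLAG-tagged target and a Myc-tagged standard. Lysates were collected after 48 h for anti-FLAG and anti-Myc immunoprecipitation, and the circular RNA barcodes were reverse transcribed, amplified and sequenced. Target abundance for each binder is the median log2 ratio of FLAG to Myc barcode read proportions. Barcodes had to reach a proportion of at least 10^−7 in both replicates, each binder needed at least 3 barcodes per replicate, a pseudocount of 10^−6 was applied, and the two replicates were pooled.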
row,Binder,median log2 fold change
1,B1,-0.136
2,B2,0.11
3,B3,-0.282
4,B4,0.595
5,B5,-0.179
6,B6,-0.315
7,B7,0.0029
8,B8,0.124
9,B9,-0.314
10,B10,-0.118
11,B11,-0.26
12,B12,-0.291
13,B13,-0.0589
14,B14,-0.0972
15,B15,-0.0533
16,B16,-0.371
